# In PubChem BioAssay:
# Target: Calmodulin-1 (Homo sapiens) (UniProt P0DP23)
# Assay: calcium-bound CALM1 binders on microarrays, profiling panel, artefact control for SMM control-protein annotation, biochemical, small-molecule microarray, Cy5-labelled CALM1, plus calcium (AID 1112);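 note: score merges spot fluorescence with signal to noise from triplicate slides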
# Conditions: Cy5-CALM1 binding fluorescence, higher = more signal
row,Compound,composite z-score
1,COCCCNC(=O)[C@@]1(Sc2ccc(C)cc2)CC(=O)N(C2CCCCC2)[C@@H]1c1ccc(CO)cc1I,0.565
2,[N-]=[N+]=NCc1ccccc1C[C@]1(C(=O)O)COC(c2ccc(OCCCO)cc2)=N1,1.01
3,COC(=O)[C@@]1(Cc2ccc(OC)cc2)[C@H]2c3cc(C(=O)N(C)C)n(Cc4ccsc4Br)c3C[C@H]2CN1C(=O)c1ccccc1,0.511
4,CCCCC(=C=CC[C@@H](O)c1ccc(OCCO)cc1)C[C@@H](O)c1ccccn1,0.0751
5,O=C1NC(=O)C2C1C=CC(C(O)c1cccc(O)c1)N2Nc1ccc(Cl)cc1Cl (stereo not given),0.675
6,[N-]=[N+]=NCc1ccccc1C[C@]1(C(=O)NCc2ccccc2)N=C(c2ccc(OCCCO)cc2)O[C@H]1c1ccccc1CN=[N+]=[N-],0.533
7,O=C1O[C@H](c2ccccc2)[C@H](c2ccccc2)N2[C@H]1[C@@H](C(=O)N1CCN(c3ncccn3)CC1)[C@]1(C(=O)Nc3ccccc31)[C@H]2c1ccc(O)cc1,0.618
8,COC(=O)[C@@]1(Cc2ccc(F)cc2)[C@H]2c3cc(C(=O)N4CCCC4)n(CCO)c3C[C@H]2CN1C(=O)c1ccccc1,0.723
9,O=C1NC(=O)C2C1C=CC(C(O)c1ccc(F)cc1)N2Nc1ccccn1 (stereo not given),-0.255
10,CC[C@H](C)C(=O)O[C@H]1CC[C@]2(C)C3=C(CCC2C1(C)C)[C@]1(C)CC[C@H]([C@H](C)CCCC(C)C)[C@@]1(C)CC3 (stereo not given in full),-0.468
11,CCCC[C@H]1OB(O)C[C@H]2C1=C(COC)C[C@H]1C(=O)C=CC(=O)[C@H]12,-0.728
12,CCCCCCCCCCC(O)C1C=CC2C(=O)N(C)C(=O)C2N1N1CCCCC1 (stereo not given),1.4
13,C=CC[C@]1(C(=O)NCCCOC)N=C(c2ccc(OCCCO)cc2)O[C@H]1c1ccccc1,-0.484
14,CC1CC/C=C\[C@H]2OC34C=CCN(c5ccc(Cl)cc5)C(=O)[C@H]3N(CCCO)C(=O)[C@]4(C)C2C(=O)O1 (stereo not given in full),0.456
15,C=C(CC1([C@@H](NP(=O)(c2ccccc2)c2ccccc2)[C@H]2C[C@@H]2CCN(C(=O)OCC)S(=O)(=O)c2ccc(C)cc2)CC1)c1ccccc1,1.07
16,COCC1=C([C@H](O)CCc2ccccc2)[C@H](CO)n2c(=O)n(-c3ccccc3)c(=O)n2C1,-0.764
17,COC(=O)c1ccc([C@H](NC(=O)c2ccccc2)[C@]2(C)C[C@H]2C2CCCCC2)cc1,1.47
18,COCCOC(=O)N1C(=O)[C@@]2(c3cc(C#CC4=CCCCC4)ccc31)[C@H](c1ccccc1OCCO)N1[C@H](c3ccccc3)[C@H](c3ccccc3)OC(=O)[C@H]1[C@@H]2C(N)=O,-0.416

row,Compound,composite z-score
1,C=CCC(OC(C)=O)[C@@H]1[C@@H](N(Cc2cc3ccccc3o2)C(=O)Cc2ccc(OC)cc2)c2cc(OCCCO)ccc2N1C(=O)Cc1ccc2ccccc2c1 (stereo not given in full),0.191
2,COc1ccc([Si](C)(C)[C@H]2[C@H](CCO)O[C@@]3(C(=O)N(Cc4ccccc4)c4ccc(N(C=O)c5ccccc5)cc43)[C@@H]2C)cc1,0.444
3,CC(C)CNC(=O)[C@@H]1c2ccccc2C(=O)N(Cc2ccccc2Cl)[C@H]1c1ccc(CO)cc1,-0.116
4,CCCCNC(=O)c1ccc(C#C[Si](C)(C)C)c(OC(C)=O)c1,-0.834
5,COc1cc2c(cc1O)C(c1ccc(CN3CCCC3)cc1)N(Cc1cccc(OC(F)(F)F)c1)CC2 (stereo not given),-0.664
6,C=CCOC(=O)[C@H]1[C@@H]2C(=O)O[C@@H](c3ccccc3)[C@@H](c3ccccc3)N2[C@@H](c2ccc(OCCOC(=O)[C@H]3C[C@H]4C(=O)NCC(=O)N4[C@H]3c3ccc(O)cc3)cc2)[C@]12C(=O)Nc1ccc(I)cc12,0.295
7,NC(=O)N1C(=O)C2C(C1=O)C1C=C(CCCO)C2C(c2ccc(CN3CCCC3)cc2)N1Cc1cccc(OC(F)(F)F)c1 (stereo not given),-0.202
8,C=C(CCCC)C(=O)CC[C@H](OC(C)=O)c1ccccc1OCCO,-1.13
9,C=CCC(OC(C)=O)[C@@H]1[C@@H](N(Cc2cccc3ccccc23)C(=O)c2ccc(-c3ccccc3)cc2)c2cc(OCCCO)ccc2N1C(=O)c1ccc2ccccc2n1 (stereo not given in full),0.979
10,COC(=O)[C@@]1(Cc2ccccc2)[C@@H]2[C@@H](CC(=O)[C@H]2CC(=O)C(=O)N(C)C)CN1C(=O)c1ccccc1,0.599
11,COCCOC(=O)N1C(=O)[C@@]2(c3cc(C#Cc4ccc(OC)cc4)ccc31)[C@H](C(=O)Nc1nc3ccccc3s1)[C@H]1C(=O)O[C@H](c3ccccc3)[C@H](c3ccccc3)N1[C@@H]2c1ccccc1OCCO,0.747
12,CCc1cccc(NC(=O)O[C@H]2[C@H](OC(=O)Nc3ccc4c(c3)OCO4)[C@H](OC(=O)Nc3ccc4c(c3)OCO4)[C@@H](OC)O[C@@H]2CO)c1,-0.943
13,C=C(COC)/C(=C/C[C@H](OC(=O)c1ccncc1)c1cccc(OCCO)c1)c1cnc2ccccc2c1,-0.64
14,COCCn1c(C(=O)N2CCCC2)cc2c1C[C@H]1CN(C(=O)c3ccccc3)[C@@](Cc3ccccc3)(C(=O)OC)[C@@H]21,0.808
15,O=C1C2C=CC(C(O)C(c3ccccc3)c3ccccc3)N(Nc3ccccc3)C2C(=O)N1c1ccccc1 (stereo not given),0.173
16,Cc1ccc(S(=O)(=O)N2[C@@H](c3ccccc3)C(C(=O)O)=CC[C@H]2c2ccc(C#N)cc2)cc1,-0.269
17,C=CCC(OC(C)=O)[C@@H]1[C@@H](N(Cc2cc3ccccc3o2)C(=O)c2ccc(-c3ccccc3)cc2)c2cc(OCCCO)ccc2N1C(=O)c1ccc2ccccc2n1 (stereo not given in full),0.898
